Assay outcomes from PubChem.
PostGolgi yeast: growth inhibition of a yeast mutant, post-Golgi transport screen. post-Golgi transport phenotypic cell assay. inhibition, % at 10 µM. 98,000 compounds, 0.9% hits. AID 739;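 also: yeast cells grown in 1536-well plates; yeast grown about 18 h at 30C before absorbance read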
CYP2C9 inh: blocks human cytochrome P450 2C9. inhibition, % at 5 µM. 96,000 compounds, 20% hits. CYP2C9 Supersomes, luciferin-H conversion, luminescence;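 active = blocking of liver enzyme CYP2C9 beyond about 50% at 5 µM, limit read from the data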
Target sequence (P11712 whole entry, looked up): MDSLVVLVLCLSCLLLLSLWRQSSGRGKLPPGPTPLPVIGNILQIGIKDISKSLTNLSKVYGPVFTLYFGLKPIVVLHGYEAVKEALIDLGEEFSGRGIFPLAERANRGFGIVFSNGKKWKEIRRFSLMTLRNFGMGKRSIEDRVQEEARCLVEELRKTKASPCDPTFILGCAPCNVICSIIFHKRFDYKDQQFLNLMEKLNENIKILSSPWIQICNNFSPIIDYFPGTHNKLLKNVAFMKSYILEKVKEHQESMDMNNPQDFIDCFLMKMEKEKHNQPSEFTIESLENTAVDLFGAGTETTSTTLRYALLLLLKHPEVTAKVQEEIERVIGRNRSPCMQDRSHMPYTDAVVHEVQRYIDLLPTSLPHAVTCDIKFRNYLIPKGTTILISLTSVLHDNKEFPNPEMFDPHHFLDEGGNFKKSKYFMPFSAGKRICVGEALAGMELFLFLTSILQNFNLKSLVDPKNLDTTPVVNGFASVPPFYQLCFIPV
CYP2C19 inh: human CYP2C19 inhibition; inhibition, % at 5 µM; 96,000 compounds, 21% hits; CYP2C19 Supersomes, luciferin-H EGE luminescence, 30 min; P33261;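 active = CYP2C19 inhibition above a set limit at 5 µM in the primary screen, cut at about 50% in these data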
CYP2C19 activ: activators of human cytochrome P450 2C19. P33261. recombinant CYP2C19, luciferin-H EGE luminescence; stronger effect = higher value; 0 = fully inhibited enzyme, 1 = untreated enzyme. activation factor at 5 µM. 96,000 tested, under 10 active. AID 1025;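 active = activation factor of at least 2 at 5 µM in the primary screen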
CYP2C9 activ: CYP2C9 (human) activation. P11712. recombinant CYP2C9, luciferin-H conversion, luminescence; stronger effect = higher value; factor 1 = untreated enzyme, 0 = blocked. activation factor at 5 µM. 96,000 compounds, 1.4% hits;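 active = activation factor of 2 or more for CYP2C9 at a 5 µM dose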
PostGolgi ctrl: yeast control strain growth, post-Golgi counter-screen; efflux-deficient yeast background strain, growth absorbance A615, 16 h; inhibition, % at 10 µM; 98,000 compounds, 5% hits; AID 738
Each line names hits and unclear results; the compound was inactive in the other large screens. Most compounds without a hit are left out; they make up all but 32% or so of the library. Rule as the data show it, unless noted: active = inhibition above about 30%; inactive = the rest.

COc1ccc(C2N(c3cccc(Cl)c3)C(=O)C3CCCN32)cc1 (stereo not given)	CYP2C9 inh 66
O=C(c1cccc(-n2cnnn2)c1)N1CC=C(c2ccccc2)CC1	none
Cc1ccc(NC(=O)CN(C)C(=O)CSc2nncn2C)cc1	none
CCCCn1c(=O)[nH]c(=O)c2c1nc(-c1ccsc1)n2Cc1ccccc1	PostGolgi ctrl 30.7
O=C(CN1CCN(Cc2ccccc2)CC1)c1c[nH]c2ccccc12	none
COc1ccc(N2C(=O)CCC(C(=O)Nc3cccc(C)n3)C2c2ccc(OC)c(OC)c2)cc1 (stereo not given)	none
CN1OC2C(=O)N(c3ccccc3)C(=O)C2C1c1ccc(F)cc1 (stereo not given)	none
COC(=O)c1cn(NC(=O)c2ccncc2)c(=O)c2ccccc12	CYP2C9 inh 62
O=c1c2ccccc2sn1-c1cc(S(=O)(=O)N2CCOCC2)ccc1N1CCOCC1	CYP2C9 inh 53.9, CYP2C19 inh 66.0
CCN(CCCNC(=O)C1CCN(S(=O)(=O)CC)CC1)c1ccccc1	none
COc1ccc(OC)c(-c2cc(C(=O)Nc3c(C)nn(Cc4ccccc4Cl)c3C)no2)c1	none
Cc1cccc(NS(=O)(=O)c2cccs2)n1	none
Cc1cc(=O)oc2c1ccc1oc(/C(=N/O)c3ccccc3)c(C)c12	CYP2C9 inh 60.3, PostGolgi ctrl 35.0
CS(=O)(=O)N(CC(=O)Nc1ccc2c(c1)OCO2)c1ccccc1	none
CCCOC(=O)CCn1c(=S)oc2ccccc21	CYP2C19 inh 89.7
CCOc1ccc(C(=O)CCc2nc3ccccc3s2)cc1	CYP2C9 inh 91, CYP2C19 inh 56
CC(C)Sc1oc(-c2ccco2)nc1S(=O)(=O)c1ccccc1	PostGolgi ctrl 41 (no result: CYP2C9 inh, CYP2C19 inh, CYP2C19 activ, CYP2C9 activ)
O=C(NCCNC(=O)C1CC2CCC1C2)C1CC2CCC1C2 (stereo not given)	none
O=C(OC1CCCCC1=O)c1cc(=O)c2ccccc2o1 (stereo not given)	none
CCCCC(=O)Nc1nnc(SCC(=O)N2CCN(c3ccccc3OC)CC2)s1	none
CC(C)(C)OC(=O)NCCCCCc1nnc(SCC(N)=O)o1	none
COc1ccc(-c2nc(SC)n(S(=O)(=O)c3ccccc3)n2)cc1	CYP2C9 inh 62, CYP2C19 inh 69 (no result: PostGolgi yeast, PostGolgi ctrl)
COc1cccc(Nc2nc(NCCO)c3ccccc3n2)c1	CYP2C19 inh 51
COc1cccc(OC)c1-c1nn2c(-c3ccco3)nnc2s1	CYP2C9 inh 68, CYP2C19 inh 89 (no result: PostGolgi yeast, PostGolgi ctrl)
Cn1c(-c2ccc[nH]c2=O)nc2cc(Cl)ccc21	none (no result: CYP2C9 inh, CYP2C19 inh, CYP2C19 activ, CYP2C9 activ)
Cc1ccc(N2C(=O)CSC2c2c(F)cccc2Cl)cc1 (stereo not given)	CYP2C9 inh 58.2, CYP2C19 inh 93.1
COc1ccc(Cn2nnc3c(=O)[nH]c(C(=O)NCCc4ccc(F)cc4)nc32)cc1OC	CYP2C9 inh 74, PostGolgi ctrl 31
O=c1c2ccccc2nc2n1C(CSc1ccc(Br)cc1)CN2 (stereo not given)	none
Cc1cc(NC(=O)CSc2ccc3nnc(-c4cccs4)n3n2)no1	CYP2C9 inh 75
COC(=O)c1nonc1NCn1nnc2ccccc21	none
CCOc1ccccc1-c1nn2c(Cc3ccccc3)nnc2s1	CYP2C19 inh 54, PostGolgi ctrl 78
COc1ccc(CN(Cc2cc3cc4c(cc3[nH]c2=O)OCO4)C(=O)NC2CCCCC2)cc1	CYP2C9 inh 90
Cn1c(Cc2ccccc2)nnc1SCC(=O)Nc1ccc2c(c1)OCO2	CYP2C9 inh 55, CYP2C19 inh 87
Cn1c(=O)[nH]c(=O)c2c1nc(N1CCCCCC1)n2Cc1cccc2ccccc12	none
CC(=O)c1c(NCCc2ccccc2)cc(C)oc1=O	CYP2C19 inh 57
Cc1nc(N)sc1-c1nnc(SCC(=O)Nc2nccs2)n1C	none
CCN(CC)CCn1c2ccccc2c2nc(C)sc21	none
COc1ccc(CNC(=O)c2cccc3c2C(=O)N(Cc2cccnc2)C3)cc1	CYP2C9 inh 76, CYP2C19 inh 55
Cc1noc(C)c1COc1ccc(C(=O)OCC(=O)Nc2ccc3ccccc3c2)cc1	CYP2C9 inh 88, CYP2C19 inh 65
CCCCc1ccc(NC(=O)C2CCN(S(C)(=O)=O)CC2)cc1	none
O=[N+]([O-])c1cccc(/C=C/c2nc(C=Nc3ccccc3)c(O)o2)c1	none
Cc1occc1C(=O)NC1CCCc2ccccc21 (stereo not given)	CYP2C19 inh 71
CCOC(=O)c1sc(NC(=O)CCN2C(=O)c3cccc([N+](=O)[O-])c3C2=O)c(C(=O)OCC)c1C	CYP2C9 inh 56.7
COc1cnc(SCc2ccc(Cl)cc2)nc1Cl	none
O=C(O)C1CCCCC1C(=O)NCCc1cccc(Cl)c1 (stereo not given)	none
COCCn1c(=S)[nH]c2cc(C(=O)NCC3CCCO3)ccc2c1=O (stereo not given)	CYP2C9 inh 51.8, CYP2C19 inh 75.6
COc1ccc(-n2c(N)c(Br)c(=O)[nH]c2=O)cc1	none
CN1CCN(c2ccc(Cl)cc2NS(=O)(=O)c2ccccc2Cl)CC1	none
Cc1ccccc1OCC(=O)Nc1ccccc1N1CCCCC1	none
C=CCNC(=O)C1CCCN(S(C)(=O)=O)C1 (stereo not given)	none
N#C/C(=C/c1ccc2c(c1)OCO2)C(=O)NCCc1c[nH]c2ccccc12	PostGolgi ctrl 35.9
CCOc1ccc(-c2cc(CCCC(=O)NCc3cccnc3)no2)cc1	none
Cc1cc2cc(CNC(=O)c3ccc4c(c3)OCO4)ccc2n1C	CYP2C19 inh 72
N#Cc1c(-c2ccco2)nc(SCc2ccc(F)cc2)[nH]c1=O	CYP2C9 inh 63.1
CCCCN(C)C(=O)CS(=O)(=O)Cc1nc(-c2cccc(OC)c2)oc1C	none
c1ccc(Cn2c(NCc3ccco3)nc3ccccc32)cc1	CYP2C9 inh 81.3, CYP2C19 inh 82.8
CCN(CC)c1nc(OCCNC(=O)Nc2ccccc2)nc(N(CC)CC)n1	CYP2C9 inh 88.3
Cc1ccc(S(=O)(=O)N2CCN(C(=O)Cc3ccccc3)CC2)cc1	CYP2C19 inh 64
Clc1ccccc1/C=N/c1cc(-c2ccccc2)nn1-c1ccccc1	none
Cc1ccc(O)c(-c2cc(C(F)(F)C(F)F)[nH]n2)c1	CYP2C9 inh 83, CYP2C19 inh 84
O=C(CSc1ncc(-c2ccc(F)cc2)[nH]1)NCc1ccco1	none
Cc1ccc(N2CC(C(=O)Nc3ccccn3)CC2=O)cc1 (stereo not given)	none
COc1ccc(-n2nnc3c(SCC(=O)NCC4CCCO4)ncnc32)cc1 (stereo not given)	none
CCc1ccc(-c2cc(C(F)(F)F)n3nc(C(=O)Nc4c(C)nn(Cc5ccc(F)cc5)c4C)cc3n2)s1	CYP2C9 inh 70.4
